From PubChem
Compounds with a hit are over-represented: about 3% of the library has one in this group of screens.
Peg3 prom inh: Peg3 promoter-driven luciferase inhibitors, primary screen, cell-based, HeLa, luciferase luminescence | HeLa PEG-Prom luciferase reporter, overnight | inhibition, % at 20 µM | 1.7% of 360,000 active | AID 588405, 2011;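 active = inhibition of at least 50% at 20 µM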
CF NFkB inh: inhibitors of PAF-induced NF-kB signaling, primary screen, cell-based, GFP fluorescence, uHTS | 0.86% of 360,000 active | KKLEB NF-kB-GFP reporter, GFP fluorescence overnight | inhibition, % at 5 µM;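 active = at least 50% inhibition at 5 µM, scaled per plate between neutral and stimulator controls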;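 note: PAF is a Pseudomonas aeruginosa culture filtrate used as stimulus; plate controls were PAF-stimulated DMSO wells for no effect and unstimulated DMSO wells for full effect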
ABHD5 PLIN5 PPI: ABHD5-PLIN5 interaction inhibitors, primary screen, cell lysate, split luciferase complementation, luminescence | Perilipin-5 (Homo sapiens) + 1-acylglycerol-3-phosphate O-acyltransferase ABHD5 (Homo … | Split G. princeps luciferase complementation, 4 h | inhibition, % at 4 µM | 0.78% of 360,000 active | AID 602281, 2012;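 active = inhibition above the mean inhibition across every tested compound plus 3 SD, cut at about 22% in these data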;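 note: 0% = DMSO only wells and the 100% control is not disclosed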
Target sequence (Q00G26 whole entry, looked up): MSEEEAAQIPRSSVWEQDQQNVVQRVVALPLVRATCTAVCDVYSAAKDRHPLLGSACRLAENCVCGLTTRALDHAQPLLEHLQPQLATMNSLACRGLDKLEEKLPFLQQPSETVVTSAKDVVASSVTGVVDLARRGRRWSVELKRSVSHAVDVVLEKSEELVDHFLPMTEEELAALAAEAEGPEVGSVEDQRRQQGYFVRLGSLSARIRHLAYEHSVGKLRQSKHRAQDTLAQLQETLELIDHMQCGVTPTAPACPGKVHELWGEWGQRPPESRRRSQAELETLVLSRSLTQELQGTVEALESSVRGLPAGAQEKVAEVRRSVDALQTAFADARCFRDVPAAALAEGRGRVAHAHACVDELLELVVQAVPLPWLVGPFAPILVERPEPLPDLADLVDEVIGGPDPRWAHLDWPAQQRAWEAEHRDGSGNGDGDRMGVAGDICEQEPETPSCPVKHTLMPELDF
Target sequence (Q8WTS1 whole entry, looked up): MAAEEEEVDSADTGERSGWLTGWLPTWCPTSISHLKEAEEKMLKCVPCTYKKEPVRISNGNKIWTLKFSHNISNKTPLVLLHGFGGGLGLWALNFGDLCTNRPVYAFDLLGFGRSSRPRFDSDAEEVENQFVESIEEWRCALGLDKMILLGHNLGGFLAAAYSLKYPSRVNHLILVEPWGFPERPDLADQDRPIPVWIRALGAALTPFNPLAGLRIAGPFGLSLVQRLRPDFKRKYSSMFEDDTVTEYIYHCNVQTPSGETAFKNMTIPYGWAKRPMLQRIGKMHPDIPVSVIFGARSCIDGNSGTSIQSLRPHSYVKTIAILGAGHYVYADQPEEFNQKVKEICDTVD
HIF-2a block: HIF-2a reporter inhibitors, primary screen, luminescence, 786-0 RCC cells | 786-0 RCC cells HIF-2a reporter, luciferase luminescence, overnight | inhibition, % at 18.8 µM | 0.72% of 360,000 active | AID 624352, 2012;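 active = inhibition of the luminescence signal of 40% or more relative to plate controls, in a single-dose primary screen at 18.75 µM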
KKLEB cytotox: cytotoxicity in KKLEB CF airway cells, primary screen, cytotoxicity control for CF NF-kB inhibitor project, cell-based, uHTS, fluorescence assay plates; activity change (cytotoxicity), % at 5 µM; 0.36% of 360,000 active; KKLEB CF airway cells viability, ATPlite luminescence, overnight; hits give low values; cells stimulated with P. aeruginosa culture filtrate;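 active = corrected activity change at or below -50% at 5 µM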
TRPM1 prom inh: inhibitors of MITF-dependent TRPM1 promoter reporter, primary screen, cell-based, SK-MEL-5, single point, luciferase. 0.83% of 330,000 active. SK-MEL-5 TRPM1 promoter luciferase, 24 h. inhibition, % at 12.5 µM;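 active = mean inhibition across replicates of 60% or more, whatever share of single replicates reaches that level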
* hit, by the source's call.

Results for CCc1ccccc1N(C(=O)c1ccco1)C(C(=O)NC1CCCC1)c1cccnc1 (stereo unspecified) ?
Peg3 prom inh: 15.0; CF NFkB inh: -7.9; ABHD5 PLIN5 PPI: 2.0; HIF-2a block: 15.8; KKLEB cytotox: 2.7; TRPM1 prom inh: -1.7

How did C[C@@H]1CN([C@@H](C)CO)S(=O)(=O)c2ccc(Br)cc2O[C@H]1CN(C)C(=O)Cc1cccnc1 do in these assays?
Peg3 prom inh: -1.4; CF NFkB inh: -4.3; ABHD5 PLIN5 PPI: -5.7; HIF-2a block: 6.6; KKLEB cytotox: 0.5

What do the screens show for `COCCCn1[nH]c2c3c(ccc2c1=O)C(=O)c1ccccc1C3=O`?
Peg3 prom inh: -39.1; CF NFkB inh: -3.1; ABHD5 PLIN5 PPI: 2.5; HIF-2a block: -81.6; KKLEB cytotox: 1.1; TRPM1 prom inh: 60.7*

How did CN(C(=O)c1cccc(NC(=O)Cc2ccc(NC(=O)C3CCCN(C(=O)c4ccccc4)C3)cc2)c1)C1CCCCC1 (stereo unspecified) do in these assays?
Peg3 prom inh: 14.8; CF NFkB inh: -6.2; ABHD5 PLIN5 PPI: 6.3; HIF-2a block: -5.2; KKLEB cytotox: 8.8; TRPM1 prom inh: -1.4

What do the screens show for `Cc1[nH]c2c(ccc3ccccc32)c1C1C(CCN)C1(C)C` (stereo unspecified)?
Peg3 prom inh: 100.1*; CF NFkB inh: 4.6; ABHD5 PLIN5 PPI: 20.2; HIF-2a block: 1.5; KKLEB cytotox: -25.0; TRPM1 prom inh: 71.1*

What do the screens show for `O=C(/C=C/c1cccc([N+](=O)[O-])c1)c1ccc2c(c1)OCCO2`?
Peg3 prom inh: 34.2; CF NFkB inh: 11.5; ABHD5 PLIN5 PPI: 22.8*; HIF-2a block: -65.4; KKLEB cytotox: -21.5; TRPM1 prom inh: -20.0

How did Cc1c(C(=O)Nc2cccc(Cl)c2)oc2ccc(S(=O)(=O)N3CCC4(CC3)OCCO4)cc12 do in these assays?
Peg3 prom inh: 57.9*; CF NFkB inh: -7.4; ABHD5 PLIN5 PPI: -7.5; HIF-2a block: -9.7; KKLEB cytotox: -25.0; TRPM1 prom inh: 28.9

How did CCOC(=O)/C=C/C(=O)Nc1ccc(Oc2ccccc2)cc1 do in these assays?
Peg3 prom inh: 53.9*; CF NFkB inh: -34.8; ABHD5 PLIN5 PPI: 0.7; HIF-2a block: 33.6; KKLEB cytotox: -4.9; TRPM1 prom inh: 6.9

What do the screens show for `COc1ccc(S(=O)(=O)N2CCNC(=O)C2)cc1Br`?
Peg3 prom inh: 4.7; CF NFkB inh: 6.7; ABHD5 PLIN5 PPI: 9.3; HIF-2a block: 11.9; KKLEB cytotox: -5.0; TRPM1 prom inh: 10.1

Results for C#CCOc1ccc(C2C3=C(COC3=O)Nc3cc4c(cc32)OCO4)cc1OC (stereo unspecified) ?
Peg3 prom inh: 12.8; CF NFkB inh: -3.3; ABHD5 PLIN5 PPI: -4.9; HIF-2a block: 15.6; KKLEB cytotox: 4.7; TRPM1 prom inh: 29.8

Results for Oc1cc(O)c(CN2CCOCC2)cc1CN1CCOCC1 ?
Peg3 prom inh: -4.8; CF NFkB inh: 11.6; ABHD5 PLIN5 PPI: 22.4*; HIF-2a block: 20.3; KKLEB cytotox: -21.3; TRPM1 prom inh: 11.6

Results for Cn1cnc([N+](=O)[O-])c1Sc1nc2ccccc2[nH]1 ?
Peg3 prom inh: 6.1; CF NFkB inh: 16.2; ABHD5 PLIN5 PPI: 4.1; HIF-2a block: 28.4; KKLEB cytotox: -9.0

Results for Cc1ccc(S(=O)(=O)c2cc3ccc(O)cc3oc2=O)cc1C ?
Peg3 prom inh: 2.7; CF NFkB inh: -22.1; ABHD5 PLIN5 PPI: -10.8; HIF-2a block: 7.5; KKLEB cytotox: 8.0; TRPM1 prom inh: -1.3

Results for CCOc1ccc(S(=O)(=O)NC(C)(C)C)cc1-c1nc2c(C(C)(C)C)nn(C)c2c(=O)[nH]1 ?
Peg3 prom inh: 52.5*; CF NFkB inh: 1.2; ABHD5 PLIN5 PPI: -3.0; HIF-2a block: -54.2; KKLEB cytotox: -3.8; TRPM1 prom inh: 5.6

How did COC(=O)c1c(C)nn(-c2ccc(F)c(Cl)c2)c1-c1cc(C)on1 do in these assays?
Peg3 prom inh: 22.1; CF NFkB inh: 10.0; ABHD5 PLIN5 PPI: 2.3; HIF-2a block: 9.4; KKLEB cytotox: -7.5; TRPM1 prom inh: 1.5

What do the screens show for `COC(=O)/C=C1\SC(N)=NC1=O`?
Peg3 prom inh: -1.1; CF NFkB inh: 10.1; ABHD5 PLIN5 PPI: -0.3; HIF-2a block: 13.2; KKLEB cytotox: 6.4; TRPM1 prom inh: 2.1

What do the screens show for `COCCCNC(=O)C[C@@H]1C[C@@]2(C(=O)OC)CCCCC=C2N(CCC2=CCCCC2)C1=O`?
ABHD5 PLIN5 PPI: -7.0; HIF-2a block: 1.9

What do the screens show for `CCn1c(SCC(=O)c2cc(OC)ccc2OC)nnc1C(C)C`?
Peg3 prom inh: 3.3; CF NFkB inh: -9.1; ABHD5 PLIN5 PPI: 7.1; HIF-2a block: 5.2; KKLEB cytotox: 2.6; TRPM1 prom inh: -13.0

What do the screens show for `O=C(N/N=C\c1ccc([N+](=O)[O-])o1)C1COc2ccccc2O1` (stereo unspecified)?
Peg3 prom inh: -17.9; CF NFkB inh: -4.4; ABHD5 PLIN5 PPI: -5.0; HIF-2a block: -0.6; KKLEB cytotox: 7.4; TRPM1 prom inh: 74.8*

How did C=CC[C@H](CC(=O)N[C@H](CO)Cc1ccccc1)C(=O)N[C@@H](COC(=O)[C@@H](CC=C)CC(=O)OC(C)(C)C)Cc1c[nH]c2ccccc12 do in these assays?
Peg3 prom inh: 62.6*; CF NFkB inh: 2.5; ABHD5 PLIN5 PPI: 1.9; HIF-2a block: 7.2; KKLEB cytotox: 9.3; TRPM1 prom inh: -7.7

Results for N#C/C(=C/C=C/c1ccccc1)C(=O)Nc1ccccc1 ?
Peg3 prom inh: 2.3; CF NFkB inh: 6.4; ABHD5 PLIN5 PPI: 4.4; HIF-2a block: -27.5; KKLEB cytotox: -6.5; TRPM1 prom inh: -1.1

How did COc1cc(CNC(C)c2ccccc2)cc(Br)c1OCc1ccc(F)cc1 (stereo unspecified) do in these assays?
Peg3 prom inh: 58.8*; CF NFkB inh: 39.7; ABHD5 PLIN5 PPI: -10.7; HIF-2a block: 16.4; KKLEB cytotox: -29.0; TRPM1 prom inh: 9.8

Results for OCCN(CCO)c1ccc(C(c2ccccc2Cl)c2ccc(N(CCO)CCO)cc2Cl)c(Cl)c1 ?
Peg3 prom inh: 59.5*; CF NFkB inh: 9.1; ABHD5 PLIN5 PPI: 14.6; HIF-2a block: 25.3; KKLEB cytotox: 10.3; TRPM1 prom inh: -12.6

What do the screens show for `Cc1cc(-c2nc3cc(F)ccc3s2)ccc1N`?
Peg3 prom inh: -112.0; CF NFkB inh: -53.2; ABHD5 PLIN5 PPI: 5.0; HIF-2a block: -44.0; KKLEB cytotox: -30.0; TRPM1 prom inh: -11.3

Results for Cc1ccc(NC(=O)Cn2ccc(=O)[nH]c2=O)cc1 ?
Peg3 prom inh: -8.0; CF NFkB inh: -2.3; ABHD5 PLIN5 PPI: 1.9; HIF-2a block: -24.0; KKLEB cytotox: 4.1; TRPM1 prom inh: -12.5
